Bioassay records deposited in PubChem BioAssay by National Center for Advancing Translational Sciences (NCATS).
ClpP mod: qHTS Assay for Activators of ClpP. ATP-dependent Clp protease proteolytic subunit (Bacillus subtilis (strain 168)), P80244. purified B. subtilis ClpP, FRET peptide cleavage, 20 min. Potency, µM (series often up to 57.5 µM), without a hit: top-dose activity change, negative = active. actives 1.9% (n = 340,000); active = well fitted falling curve with a large enough effect; inconclusive = small, poorly fitted or top-dose-only effect; inactive = no such curve, though single readings can be large or run the other way; also: potency is read from the fitted curve at half-maximal effect; the source files actives as falling curves though it sought activators and does not explain the sign; nearly all actives have a fitted effect of over 65% in size
Target sequence (P80244 whole entry, looked up): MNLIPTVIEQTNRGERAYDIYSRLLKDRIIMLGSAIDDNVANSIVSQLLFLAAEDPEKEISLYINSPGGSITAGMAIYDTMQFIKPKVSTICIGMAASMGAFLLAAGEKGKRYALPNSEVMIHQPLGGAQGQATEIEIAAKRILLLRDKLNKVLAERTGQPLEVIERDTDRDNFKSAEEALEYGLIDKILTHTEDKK
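Buffer: 100 mM Tris/HCl pH8, 100 mM KCl, 0.05% low protease BSA, 2.5% glycerol, 0.01% Tween-20. ClpP 10 microg/mL final; 20 min RT; delta FRET normalized to ADEP and DMSO controls.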
RXFP1 agonist: qHTS Assay for Agonists of the Relaxin Receptor RXFP1; HEK293T-RXFP1 cAMP TR-FRET, 30 min; response scale: percent of porcine relaxin response, buffer zero; Relaxin receptor 1 (Homo sapiens), Q9HBX9; Potency, µM (doses to about 57.5 µM), for the others: at the top dose activation, actives largely listed as activators; actives 0.3% (n = 370,000); active = well fitted activation curve with a large enough effect; inconclusive = small, poorly fitted or top-dose-only effect; also: potency is read from the fitted curve at half-maximal effect; % is scaled to controls: 0 for no effect and ±100 for the full control effect; nearly all actives have a fitted effect of over 60% in size
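Agonist response is measured as cAMP accumulation in an RXFP1-transfected HEK293T line under PDE4 inhibition. Values are scaled between buffer-only and 29 nM porcine relaxin, and EC50s come from standard Hill equation fits.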
gsp antag: qHTS for Antagonists of gsp, the Etiologic Mutation Responsible for Fibrous Dysplasia/McCune-Albright Syndrome: qHTS; gsp-mutant cells, cAMP HTRF, 30 min; actives 0.4% (n = 340,000); Potency, µM (series often up to 76.9 µM), for the others: at the highest dose activity change, negative = inhibition, usual class: inhibitors; calls by dose curve; cell line not stated here;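 also: intracellular cAMP measured with PDE inhibitor Ro 20-1724 present during compound exposure; potency is read from the fitted curve at half-maximal effect; % is scaled to controls: 0 for no effect and ±100 for the full control effect; nearly all actives have a fitted effect of over 65% in size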
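Measurement of cellular cAMP by homogeneous time-resolved fluorescence following a 30 min compound exposure at 37C. The PDE inhibitor […] was present throughout; the assay buffer was DPBS with 0.05% BSA and 0.005% Tween 20.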
pAkt inh: HTS Assay for Inhibitors of Akt Phophorylation: Primary Screen. Neuro2A IGF-stimulated pAkt S473 HTRF, 20 min; active compounds read low. activity change, % for hits at 50 µM. actives 0.32% (n = 360,000). AID 651550, 2012; in the data active = activity change below about -80%; inconclusive = mostly about -51% to -80%; also: % is scaled to controls: 0 for no effect and ±100 for the full control effect
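Neuro2A cells in DMEM with 0.5% FBS, overnight at 37 deg C, given compound at single 50 µM final, then IGF (6 nM final) for 20 min at 37 deg C. Lysed; phospho-Akt Ser473 by HTRF after 24 h, 665/615 ratio.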
RXFP1 antag: qHTS Assay for Antagonists of the Relaxin Receptor RXFP1; HEK293-RXFP1, relaxin-stimulated cAMP HTRF, 30 min; active compounds read low; AID 1259400, 2018; actives 0.59% (n = 350,000); activity change, negative = inhibition, % at 57.5 µM;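 active = activity change of -60% or lower, but not beyond a set lower limit; inconclusive = change between -60% and -40%, or beyond the set limit; inactive = change above -40%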; also: % is scaled to controls: 0 for no effect and ±100 for the full control effect
gsp agonist: qHTS for Agonist of gsp, the Etiologic Mutation Responsible for Fibrous Dysplasia/McCune-Albright Syndrome: qHTS. Potency, µM (top dose mostly 76.9 µM), inactives show at the top dose activation (cAMP increase), actives largely listed as activators. actives 0.13% (n = 340,000). gsp mutant cells, cAMP HTRF, 30 min; active = well fitted activation curve with a large enough effect; inconclusive = small, poorly fitted or top-dose-only effect, or another doubt; inactive = no such curve, though single readings can be large or run the other way; cell line not stated here;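 also: phosphodiesterase inhibitor Ro 20-1724 added with compounds to block cAMP breakdown; potency is read from the fitted curve at half-maximal effect; nearly all actives have a fitted effect of over 60% in size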
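Cells stably selected in G418 were plated at 2000/well, grown 16-24 hr, then given compounds in DMSO with the PDE inhibitor […] (300 uM solution added) for 30 min at 37C; cAMP was read by HTRF.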
Active calls of the source: *; i = inactive; ? = inconclusive; · = no result given; [ ] = another dose, or the depositor's remark. An excerpt weighted towards active compounds, which were near 2.7% of everything screened.

SMILES	ClpP mod	RXFP1 agonist	gsp antag	pAkt inh	RXFP1 antag	gsp agonist
CCCCCCCCCOC(=O)CNc1nc(C#N)nc(NCC(=O)OCCCCCCCCC)n1	-5.1%	·	·	·	·	·
COC(=O)c1ccn(C(=O)c2ccc(Cl)cc2)n1	28.2µM*	-0.8%	-9.7%	i	-13.7	8.5%
Cc1ccc(-c2nn(CC(=O)NC3CCCC3)c3c2cnc2ccc(F)cc23)cc1C	-8.2%	7.4%	·	·	-6.0	·
CC(=O)Nc1ccc(C(=O)Nc2ccc(S(=O)(=O)Nc3nccc(C)n3)cc2)cc1	-0.5%	3.0%	1.2%	i	1.4	-7.5%
COc1ccccc1/C=C/C=N/n1c(-c2ccccc2)n[nH]c1=S	·	-2.2%	-9.1%	i	-4.8	-1.7%[15.4 µM]
CCCc1cc(=O)[nH]c(Nc2ccc(C)c(O)c2)n1	-5.4%	-0.3%	·	·	-7.9	·
O=C(CNC(=O)N1CC(=O)Nc2ccccc21)Nc1ccc(Cl)cc1	-1.2%	0.9%	-10.1%	i	-60.9*	-55.2%
C/C=C(/C)C(=O)OC1CC(C)(C)C[C@H]2C3=CC[C@@H]4[C@@]5(C)CCC(O[C@@H]6O[C@@H](C(=O)O)[C@@H](O)C(O[C@@H]7OC[C@H](O)[C@@H](O)[C@@H]7O[C@@H]7OC(CO)C(O)[C@@H](O)[C@@H]7O)C6O[C@@H]6OC(CO)C(O)C(O)C6O)[C@@](C)(CO)[C@@H]5CC[C@]4(C)[C@]3(C)CC(O)[C@@]12CO (stereo not given in full)	0.7%	·	50.1µM*	i	·	·
CCCCCn1c(=S)[nH]c2ncccc2c1=O	1.0%	-1.5%	8.2%	i	-7.7	2.8%[15.4 µM]
COc1ccc(NC(=O)C2CCCN2c2nn3c(=O)cc(C)nc3s2)cc1 (stereo not given)	-0.6%	?	13.4%	i	5.7	22.4µM*
Cc1c(Cl)cccc1NC(=O)CN1C(=O)COc2ccc(S(=O)(=O)N3CCOCC3)cc21	-0.8%	4.8%	·	·	-18.8	·
Cc1cccc2sc(N(Cc3cccnc3)C(=O)Cc3ccccc3)nc12	-4.3%	3.7%	·	·	-0.7	·
COC(=O)c1cc(OC)c(OC)cc1NC(=O)Nc1ccc(OC)cc1	25.1µM*	-0.3%	-2.0%	i	-3.7	17.6%
COC(=O)C1=C(C)NC(C)=C(C(=O)OC)C1c1ccc(-c2cccc(Cl)c2Cl)o1	25.1µM*	-0.7%	1.3%	i	·	?
Cc1ccc(C)n1-c1c(C(=O)NCCC(C)C)sc2ncccc12	3.0%	-0.4%	·	·	-24.0	·
CC(NC(=O)Cn1c(=O)oc2cc(S(=O)(=O)N3CCCCCC3)ccc21)c1ccccc1 (stereo not given)	-0.9%	0.7%	·	·	2.3	·
NC(=O)CSc1nc2c(c(=O)n1-c1ccccc1)C1(CCCCC1)Cc1ccccc1-2	·	7.4%	-14.2%	i	9.2	15.1%[15.4 µM]
Cc1nonc1OCCNCCNc1ccc([N+](=O)[O-])cc1Cl	·	-0.5%	-2.9%	i	-4.4	-14.5%
CCOC(=O)N1CCN(C(=O)c2cn(CC(C)C)c(=O)c3c2c2ccccc2n3C)CC1	25.1µM*	-2.7%	-26.6%	i	5.7	12.3%
Cc1cc(S(=O)(=O)N2CCN(CC(=O)NCCc3cccs3)CC2)ccc1Br	0.1%	-2.2%	-11.1%	i	-0.1	23.8%
C=CCn1c(SCC(=O)NC(=O)NCCC)nnc1C1CCCCC1	3.16µM*	2.6%	4.8%	i	-2.2	25.7%
O=C(Cn1c(=O)c2sccc2n(CC(=O)Nc2ccc(Cl)cc2Cl)c1=O)NCCc1ccccc1	-0.2%	1.4%	·	·	-2.3	·
CCOC(=O)C1(Cc2cccc(OC)c2)CCN(Cc2cccc3c2OCO3)CC1	·	0.5%	-6.4%	i	-94.5*	2.1%[15.4 µM]
